Data published in PubChem BioAssay (NCATS).
Inconclusive results are not listed. Activity calls are given as the source filed them. Calls come from the whole dose curve; as a rule, active = well fitted inhibition curve with a large enough effect; inconclusive = small, poorly fitted or top-dose-only effect; inactive = flat fitted curve, though single readings scatter.

Each compound was assayed against Calcium and integrin-binding protein 1 (Homo sapiens) (UniProt Q99828) (assay: Primary qHTS for Identification of Calcium Integrin Binding Protein 1 (CIB1) Competitor (AID 1508620;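 note: GST tagged CIB1 binding a fluorescein labelled alphaIIb integrin peptide tracer; top concentration of the series differs between compounds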)). Conditions: CIB1-GST / FITC-alphaIIb peptide fluorescence polarization; series mostly up to 114 µM; activity change, negative = inhibition: at the top concentration.
Chain of Calcium and integrin-binding protein 1 (Homo sapiens) (Q99828 whole entry, looked up): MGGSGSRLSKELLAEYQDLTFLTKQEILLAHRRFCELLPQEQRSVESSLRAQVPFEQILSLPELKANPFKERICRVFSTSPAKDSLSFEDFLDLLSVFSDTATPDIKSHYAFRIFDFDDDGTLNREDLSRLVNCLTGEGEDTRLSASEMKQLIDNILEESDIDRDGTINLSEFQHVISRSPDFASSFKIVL
Method in brief: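 Fluorescence polarization competition: CIB1-GST (1 uM final) preincubated with compound 15 min at room temperature, then FITC-labeled alphaIIb peptide (100 nM final) added for another 15 min. Polarization read at Ex 480/Em 540.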
% is set by controls: 0 for no effect and ±100 for the full control effect.

Row | SMILES | activity change, negative = inhibition
1 | CCOCCOC(=O)/C=C/c1ccc(OC)cc1 | -5.34% (inactive)
2 | COC(=O)[C@@]1(c2ccc(C)cc2)C[C@H]1CN1CCC(O)(c2ccccc2)CC1 | 0.336% (inactive)
3 | COC1/C=C/C(C)(O)C(SCC(N)C(=O)O)CC(=O)OC(C)C(C)CC/C=C/1C (configuration not stated) | -5.29% [at 57.7 µM] (inactive)
4 | O=C(O)c1ccccc1NCCc1ccccc1 | -6.14% (inactive)
5 | CCNCc1nc2c(N)nc3ccccc3c2n1CC(C)(C)O | -7.2% (inactive)
6 | CNC(=O)c1cc(Oc2ccc3nc(N[C@@H]4CCCC[C@H]4O)sc3c2)ccn1 | 15.6% (inactive)
7 | CC(=O)NC[C@H]1CN(c2ccc(N3CCN(C(=O)CO)CC3)c(F)c2)C(=O)O1 | 4.85% (inactive)
8 | Cc1c(F)cc(C(=O)NC2CC2)cc1-c1c(F)cn2c(C(C)(C)C)nnc2c1F | -4.24% (inactive)
9 | COc1ccc(-n2[nH]c(=O)c3[nH]c4cc(Cl)ccc4c(=O)c3c2=O)c(C)c1 | -11.4% (inactive)
10 | COc1ccc(C2COc3cc(O)ccc3C2)c(O)c1 (configuration not stated) | -1.92% (inactive)
11 | CCC(C(=O)O)c1ccc(N2Cc3ccccc3C2=O)cc1 (configuration not stated) | 0.0848% (inactive)
12 | CCc1cccc(CC)c1NC(=O)c1nn(C)c2c1CCc1cnc(Nc3ccc(C(=O)NC4CCN(C)CC4)cc3OC(F)(F)F)nc1-2 | 1.36% [at 57.7 µM] (inactive)
13 | CCCC(=O)C1CCN(c2ncnc3c2CN(C(=O)c2ccc(-c4ccccc4)cc2)CC3)CC1 | 0.9% (inactive)
14 | COc1nc2sc(C(=O)NC3CC3)c(N)c2c(C)c1Cl | -7.8% (inactive)
15 | Nc1nc2c(c(N3CCNCC3)n1)CCC1=C2[C@@H]2CCCC[C@@H]2O1 | 6.81% (inactive)
16 | Cc1ccc(S(=O)(=O)Nc2ccccc2N2CCCCC2)s1 | 3.52% (inactive)
17 | COc1ccc2c(OC)c3ccoc3nc2c1OC | 0.975% (inactive)
